In the supplement of paper PMC12819154, “High-throughput peptide-centric local stability assay extends protein–ligand identification to membrane proteins, tissues and bacteria” (Nature Structural & Molecular Biology, 2025):

The targets below were run with Nc1ncnc2c1ncn2[C@@H]1O[C@H](COP(=O)(O)OP(=O)(O)OP(=O)(O)O)[C@@H](O)[C@H]1O [adenosine 5'-triphosphate] (assay: log2 fold change of tryptic peptide abundance, ligand vs vehicle (limited proteolysis) (log2 ratio); higher = more trypsin-susceptible (destabilized)). Details: ligand concentration: 5 mM; sample: E. coli desalted lysate; replicate design: treated before aliquoting.
Method: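 HT-PELSA: desalted E. coli K-12 BW25113 lysate (with 12 mM MgCl2) incubated with 5 mM ATP (pH 7) or water for 30 min at 25 C, then a 4 min trypsin pulse at 22 C. Peptides were quantified by DIA-MS (4 replicates). Value is the peptide log2 fold change (treated/control); negative = stabilized. Scale: negative = ligand-stabilized region.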
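Further: lysate desalted by size exclusion to strip endogenous ATP, peptide intensities built from DIA-NN precursor signals, and peptides missing any value discarded before comparison.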

Chain of UniProt P37349 (P37349 whole entry): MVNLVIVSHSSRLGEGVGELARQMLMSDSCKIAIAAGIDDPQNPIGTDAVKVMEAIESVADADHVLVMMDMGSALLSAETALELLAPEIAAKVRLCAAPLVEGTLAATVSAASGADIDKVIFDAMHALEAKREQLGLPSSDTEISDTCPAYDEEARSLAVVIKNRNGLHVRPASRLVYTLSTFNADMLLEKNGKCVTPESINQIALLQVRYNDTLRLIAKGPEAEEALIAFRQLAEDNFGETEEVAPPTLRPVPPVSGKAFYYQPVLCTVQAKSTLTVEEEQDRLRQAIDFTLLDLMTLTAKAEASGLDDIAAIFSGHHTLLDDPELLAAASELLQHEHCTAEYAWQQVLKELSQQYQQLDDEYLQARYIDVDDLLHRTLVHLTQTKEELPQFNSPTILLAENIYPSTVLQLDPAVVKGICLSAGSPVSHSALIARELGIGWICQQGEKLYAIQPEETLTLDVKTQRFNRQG
Chain of UniProt P33029 (P33029 whole entry): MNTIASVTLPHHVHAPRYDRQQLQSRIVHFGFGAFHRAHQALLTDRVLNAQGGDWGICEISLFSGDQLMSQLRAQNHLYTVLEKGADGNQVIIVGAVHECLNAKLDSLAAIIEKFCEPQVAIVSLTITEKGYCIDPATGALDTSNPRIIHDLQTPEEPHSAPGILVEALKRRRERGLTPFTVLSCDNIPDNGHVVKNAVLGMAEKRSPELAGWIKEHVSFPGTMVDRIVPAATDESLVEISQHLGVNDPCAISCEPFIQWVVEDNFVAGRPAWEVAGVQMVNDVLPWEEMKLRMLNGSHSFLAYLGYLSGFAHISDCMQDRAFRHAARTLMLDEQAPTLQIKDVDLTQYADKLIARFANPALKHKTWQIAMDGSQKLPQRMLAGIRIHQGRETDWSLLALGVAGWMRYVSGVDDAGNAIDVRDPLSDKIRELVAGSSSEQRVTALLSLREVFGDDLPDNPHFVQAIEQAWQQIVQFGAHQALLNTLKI
Chain of UniProt P39285 (P39285 whole entry): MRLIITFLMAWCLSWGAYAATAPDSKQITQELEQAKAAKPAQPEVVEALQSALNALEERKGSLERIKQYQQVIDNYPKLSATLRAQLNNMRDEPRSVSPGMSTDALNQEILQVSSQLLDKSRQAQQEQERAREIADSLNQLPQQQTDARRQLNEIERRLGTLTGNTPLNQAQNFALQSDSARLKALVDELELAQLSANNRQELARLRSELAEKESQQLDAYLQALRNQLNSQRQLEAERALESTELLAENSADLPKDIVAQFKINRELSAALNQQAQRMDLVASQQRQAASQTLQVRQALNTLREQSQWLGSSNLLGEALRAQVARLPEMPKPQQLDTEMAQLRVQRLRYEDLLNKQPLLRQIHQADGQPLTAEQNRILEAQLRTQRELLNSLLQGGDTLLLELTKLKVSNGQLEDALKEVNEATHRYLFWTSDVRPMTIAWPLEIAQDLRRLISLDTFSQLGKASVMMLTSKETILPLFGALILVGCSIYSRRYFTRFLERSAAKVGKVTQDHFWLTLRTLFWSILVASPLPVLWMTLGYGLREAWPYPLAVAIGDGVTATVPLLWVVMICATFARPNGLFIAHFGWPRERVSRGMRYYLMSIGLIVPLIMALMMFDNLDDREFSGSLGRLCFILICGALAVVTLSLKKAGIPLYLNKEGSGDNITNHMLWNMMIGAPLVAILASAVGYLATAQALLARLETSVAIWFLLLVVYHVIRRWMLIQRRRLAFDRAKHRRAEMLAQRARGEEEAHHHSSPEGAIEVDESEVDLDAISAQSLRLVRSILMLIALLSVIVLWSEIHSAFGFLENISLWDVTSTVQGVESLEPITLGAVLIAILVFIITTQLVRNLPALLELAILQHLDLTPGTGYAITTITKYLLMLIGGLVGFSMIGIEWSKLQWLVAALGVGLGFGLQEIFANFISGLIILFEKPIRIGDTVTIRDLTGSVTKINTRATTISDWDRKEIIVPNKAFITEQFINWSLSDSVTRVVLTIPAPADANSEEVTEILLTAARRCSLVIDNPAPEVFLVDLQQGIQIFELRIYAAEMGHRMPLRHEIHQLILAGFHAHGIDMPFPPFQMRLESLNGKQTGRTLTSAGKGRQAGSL
Chain of UniProt P37908 (P37908 whole entry): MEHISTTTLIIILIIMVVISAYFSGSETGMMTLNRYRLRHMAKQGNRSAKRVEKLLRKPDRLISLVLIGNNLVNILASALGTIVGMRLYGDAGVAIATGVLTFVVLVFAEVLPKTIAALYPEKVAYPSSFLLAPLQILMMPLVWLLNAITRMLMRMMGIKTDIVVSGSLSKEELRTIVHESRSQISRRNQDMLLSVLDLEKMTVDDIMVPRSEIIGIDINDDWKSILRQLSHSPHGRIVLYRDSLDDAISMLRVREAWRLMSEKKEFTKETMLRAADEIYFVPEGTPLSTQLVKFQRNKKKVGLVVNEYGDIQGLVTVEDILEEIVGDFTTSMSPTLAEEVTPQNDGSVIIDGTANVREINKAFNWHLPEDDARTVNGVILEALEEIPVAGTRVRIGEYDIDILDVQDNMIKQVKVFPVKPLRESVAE
Chain of UniProt P34209 (P34209 whole entry): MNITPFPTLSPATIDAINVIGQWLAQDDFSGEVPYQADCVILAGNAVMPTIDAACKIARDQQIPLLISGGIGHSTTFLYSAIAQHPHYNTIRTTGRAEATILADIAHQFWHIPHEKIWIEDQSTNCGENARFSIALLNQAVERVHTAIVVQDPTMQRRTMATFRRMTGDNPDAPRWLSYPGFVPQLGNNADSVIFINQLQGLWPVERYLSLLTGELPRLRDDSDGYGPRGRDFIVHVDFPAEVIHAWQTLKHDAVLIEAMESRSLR
Chain of UniProt P77544 (P77544 whole entry): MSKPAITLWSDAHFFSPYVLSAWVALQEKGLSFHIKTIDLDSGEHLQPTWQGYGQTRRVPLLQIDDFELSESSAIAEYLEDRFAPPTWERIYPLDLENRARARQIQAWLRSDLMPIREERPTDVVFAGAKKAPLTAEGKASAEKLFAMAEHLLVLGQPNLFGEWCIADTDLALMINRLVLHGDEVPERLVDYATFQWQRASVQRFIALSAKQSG
Chain of UniProt P03841 (P03841 whole entry): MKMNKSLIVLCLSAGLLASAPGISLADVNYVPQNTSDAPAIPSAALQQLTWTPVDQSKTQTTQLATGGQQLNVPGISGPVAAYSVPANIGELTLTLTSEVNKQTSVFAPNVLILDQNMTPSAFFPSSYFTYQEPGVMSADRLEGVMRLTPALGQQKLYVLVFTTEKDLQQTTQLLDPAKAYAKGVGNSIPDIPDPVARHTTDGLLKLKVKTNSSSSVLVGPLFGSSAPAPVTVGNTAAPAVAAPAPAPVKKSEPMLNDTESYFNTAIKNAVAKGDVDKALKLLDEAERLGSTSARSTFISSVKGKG
Chain of UniProt P30176 (P30176 whole entry): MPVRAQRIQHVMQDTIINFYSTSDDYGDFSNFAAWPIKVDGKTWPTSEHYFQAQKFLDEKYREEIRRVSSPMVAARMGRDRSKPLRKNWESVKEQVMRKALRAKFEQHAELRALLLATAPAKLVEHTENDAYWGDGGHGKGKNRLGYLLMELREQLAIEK
Chain of UniProt P07118 (P07118 whole entry): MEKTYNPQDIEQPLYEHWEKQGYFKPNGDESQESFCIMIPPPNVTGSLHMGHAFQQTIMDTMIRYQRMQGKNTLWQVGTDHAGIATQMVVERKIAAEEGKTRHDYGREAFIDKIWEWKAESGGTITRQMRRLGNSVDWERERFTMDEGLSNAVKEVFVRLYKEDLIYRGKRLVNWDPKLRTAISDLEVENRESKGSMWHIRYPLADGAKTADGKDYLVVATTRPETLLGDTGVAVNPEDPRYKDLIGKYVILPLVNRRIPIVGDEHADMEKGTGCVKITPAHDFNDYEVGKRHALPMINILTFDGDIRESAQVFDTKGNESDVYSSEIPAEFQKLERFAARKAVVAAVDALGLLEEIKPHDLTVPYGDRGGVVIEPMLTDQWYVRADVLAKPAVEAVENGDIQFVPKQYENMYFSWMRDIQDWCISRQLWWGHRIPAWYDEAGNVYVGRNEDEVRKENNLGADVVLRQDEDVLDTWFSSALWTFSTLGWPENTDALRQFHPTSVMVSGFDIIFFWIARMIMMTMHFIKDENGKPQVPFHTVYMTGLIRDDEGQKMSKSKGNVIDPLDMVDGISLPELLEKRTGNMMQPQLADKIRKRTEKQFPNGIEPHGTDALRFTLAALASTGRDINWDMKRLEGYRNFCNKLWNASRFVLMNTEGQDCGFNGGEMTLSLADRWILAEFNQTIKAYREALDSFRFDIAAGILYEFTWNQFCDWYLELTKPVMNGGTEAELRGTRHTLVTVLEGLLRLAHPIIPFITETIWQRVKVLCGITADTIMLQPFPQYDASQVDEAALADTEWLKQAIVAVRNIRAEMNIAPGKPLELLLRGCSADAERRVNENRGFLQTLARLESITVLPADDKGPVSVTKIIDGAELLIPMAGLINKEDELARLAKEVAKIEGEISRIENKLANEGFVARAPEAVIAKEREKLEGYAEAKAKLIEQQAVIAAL
Chain of UniProt P17846 (P17846 whole entry): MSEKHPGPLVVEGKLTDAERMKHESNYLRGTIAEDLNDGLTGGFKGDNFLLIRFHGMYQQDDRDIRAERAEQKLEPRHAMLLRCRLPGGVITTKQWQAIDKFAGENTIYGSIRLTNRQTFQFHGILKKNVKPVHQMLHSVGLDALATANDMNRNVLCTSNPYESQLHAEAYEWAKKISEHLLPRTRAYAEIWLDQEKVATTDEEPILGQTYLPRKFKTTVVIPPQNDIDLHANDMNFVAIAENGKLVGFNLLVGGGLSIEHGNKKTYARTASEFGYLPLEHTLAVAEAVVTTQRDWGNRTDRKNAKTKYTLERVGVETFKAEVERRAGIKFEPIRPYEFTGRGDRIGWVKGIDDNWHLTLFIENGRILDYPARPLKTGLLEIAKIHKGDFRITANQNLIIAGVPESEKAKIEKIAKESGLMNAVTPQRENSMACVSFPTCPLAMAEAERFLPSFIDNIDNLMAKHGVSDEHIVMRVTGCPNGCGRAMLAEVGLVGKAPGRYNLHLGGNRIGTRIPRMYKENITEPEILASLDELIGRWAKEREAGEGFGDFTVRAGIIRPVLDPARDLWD

Point of comparison: “UniProt P30176 (peptide sequence: LVEHTENDAYWGDGGHGK, peptide start residue: 123)”, log2 fold change -0.814. Against it:
- UniProt P33030 (peptide sequence: TTPESEQALQR, peptide start residue: 157) — higher, -0.316
- UniProt P37624 (peptide sequence: LFHIPEAEIPAR, peptide start residue: 376) — lower, -1.74
- UniProt P34209 (peptide sequence: MTGDNPDAPR, peptide start residue: 166) — higher, -0.261
- UniProt P37908 (peptide sequence: RNQDMLLSVLDLEK, peptide start residue: 188) — lower, -2.2
- UniProt P37647 (peptide sequence: LTGGSAEDAAK, peptide start residue: 275) — lower, -1.34
- UniProt P22525 (peptide sequence: AGVLALNIQR, peptide start residue: 356) — higher, -0.343
- UniProt P75919 (peptide sequence: LLSDDPAKGEGK, peptide start residue: 249) — within 0.2 log units, -0.826
- UniProt P37182 (peptide sequence: ESGVEAIPR, peptide start residue: 151) — higher, 0.522
- UniProt P0A9B6 (peptide sequence: SLQSLPWR, peptide start residue: 82) — within 0.2 log units, -0.912
- UniProt P76085 (peptide sequence: QLGGDASGCSLR, peptide start residue: 198) — lower, -1.23
- UniProt P18776 (peptide sequence: PICVESCPLR, peptide start residue: 139) — lower, -1.14
- UniProt P61887 (peptide sequence: FGVVEFDDNFR, peptide start residue: 143) — higher, -0.44
- UniProt P76273 (peptide sequence: CGISNVALTHFDGR, peptide start residue: 165) — higher, 0.512
- UniProt P04425 (peptide sequence: GTLIVNKPQSLR, peptide start residue: 109) — lower, -1.9
- UniProt P77544 (peptide sequence: QIQAWLR, peptide start residue: 104) — higher, 0.878
- UniProt P21499 (peptide sequence: DGQLVFTR, peptide start residue: 65) — within 0.2 log units, -0.675
- UniProt P56579 (peptide sequence: MGIQLEQK, peptide start residue: 172) — higher, 0.509
- UniProt P03841 (peptide sequence: STFISSVKGKG, peptide start residue: 296) — higher, 0.922
- UniProt P33029 (peptide sequence: AHQALLTDR, peptide start residue: 38) — higher, -0.503
- UniProt P76346 (peptide sequence: LHHANDTDSFSATNVH, peptide start residue: 250) — higher, 0.288
- UniProt P0AAT4 (peptide sequence: AHLLKPYLTSR, peptide start residue: 288) — higher, 0.38
- UniProt P76422 (peptide sequence: NTHGTGCTLSAALAALRPR, peptide start residue: 207) — lower, -1.45
- UniProt P76097 (peptide sequence: FGEIEQR, peptide start residue: 288) — higher, 0.885
- UniProt P75874 (peptide sequence: YLLDQGYHVIPVSPK, peptide start residue: 35) — higher, 0.437
- UniProt P16676 (peptide sequence: LYNGDER, peptide start residue: 345) — higher, 0.414
- UniProt P25894 (peptide sequence: QRGISPAGLATSFEK, peptide start residue: 202) — higher, 0.934
- UniProt P32125 (peptide sequence: AGAAQTIVASQQR, peptide start residue: 63) — within 0.2 log units, -0.686
- UniProt P07118 (peptide sequence: TGNMMQPQLADKIR, peptide start residue: 582) — higher, 2.07
- UniProt P17846 (peptide sequence: IHKGDFR, peptide start residue: 385) — higher, 1.23
- UniProt P37349 (peptide sequence: LIAKGPEAEEALIAFR, peptide start residue: 217) — higher, 0.492
- UniProt P25516 (peptide sequence: KTLGLTGEEK, peptide start residue: 823) — within 0.2 log units, -0.721
- UniProt P77522 (peptide sequence: IMPTATNAR, peptide start residue: 392) — higher, 1.07
- UniProt P29018 (peptide sequence: HLSWVGQNPQLPAATLR, peptide start residue: 424) — higher, -0.418
- UniProt P10423 (peptide sequence: KSWHNVTGSTVIAAHEGK, peptide start residue: 90) — higher, -0.451
- UniProt P43329 (peptide sequence: IAEELKTEPGGCIGYK, peptide start residue: 142) — lower, -2.41
- UniProt P32141 (peptide sequence: ASGGFAMLAVDQR, peptide start residue: 12) — higher, -0.432
- UniProt P39285 (peptide sequence: IYAAEMGHR, peptide start residue: 1044) — higher, 0.638
- UniProt P27550 (peptide sequence: IAEAAVVGIPHNIK, peptide start residue: 542) — lower, -2.61
